Reference: PubChem BioAssay (NCI)
This is part of a sample that, as a whole, favours compounds with a hit. Of some 79,000 tested, about 15% had one in any assay. Values without a mark were called inactive. Rule as the data show it: active = growth inhibition above about 70%; inactive = the rest.

experiment: NCI Yeast Anticancer Drug Screen. Data for the mlh1 rad18 strain (AID 175); conditions: S. cerevisiae mlh1 rad18 strain growth inhibition; at 50.0 µM; active compounds read high
Summary of the method: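 Genetically defined yeast (DNA repair-deficient) exposed to compounds; growth inhibition determined relative to vehicle.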

Structure (SMILES) | growth inhibition [%]
O=C(NCCNc1ccccc1)C12CC3CC(CC(C3)C1)C2 | 9.5
COc1ccc2c(c1)OCCN(C)OC2c1ccccc1 (stereo not given) | -1.5
CN=C(NN)NS(=O)(=O)c1cc(C)c(Cl)cc1S | 7.05
COC(=O)[C@H](Cc1ccc(OC(C)(C)C)cc1)N[C@H](C)C(=O)N[C@@H](Cc1ccccc1)C(=O)OCc1ccccc1 | 57
O=C(O)c1ccccc1C(=O)Cc1ccccc1 | -9.6
Oc1ccc2cccc(O)c2c1 | 3.9
O=C(Cc1ccccc1)c1ccc(N2CCOCC2)cc1 | 25.7
NCC(=O)Nc1ccc(Cl)cc1C(=O)c1ccc[nH]1 | 0.85
CS(=O)(=O)C(CCC(=O)C(c1ccccc1)c1ccccc1)C(=O)c1ccccc1 (stereo not given) | -29.2
COC(=O)C1CC(=O)CCC1c1ccccc1 (stereo not given) | -16.6
CCCCCCCCCCCCCCCCc1ccc(CCCC(=O)O)cc1 | 12.5
c1ccc2c(CN3CCN(Cc4c[nH]c5ccccc45)CC3)c[nH]c2c1 | -21.9
Cc1cc(=O)n(Cc2ccco2)c(=S)[nH]1 | -9
CC(=O)Oc1ccc(OC(C)=O)c(C(=O)O)c1 | 17.4
O=C(O)CS/C(=N\S(=O)(=O)c1ccccc1)Nc1cccc(Cl)c1 | -7.85
O=C(NCc1ccccn1)c1ccccc1 | 6.8
CCC(Cc1cnc2nc(N)nc(N)c2n1)c1ccc(C(=O)NC(CCC(=O)O)C(=O)O)cc1 (stereo not given) | -14.5
NC(C(=O)O)c1ccccc1 (stereo not given) | -19.5
CCOc1ccccc1C(=O)Oc1ccc(C)cc1 | 24.1
COC(=O)C1=C(O)/C(=C\c2ccccc2)NC1=O | -5.7

Structure (SMILES) | growth inhibition [%]
O=C(CN1CCN(Cc2ccccc2)CC1)N1CCCn2c1nc1ccccc1c2=O | -3.85
CCc1ccc(C(O)C(=O)O)cc1 (stereo not given) | -3.75
CSc1nc2c(nc(N)n2C2OC(CO)C(O)C(O)C2O)c(=O)[nH]1 (stereo not given) | -8.9
O=C(O)c1cscn1.O=C(O)c1cscn1.[I][Pt][I] | 48
CCOC(=O)NN(C(=O)OCC)C(C(=O)C1CCCCC1)N(NC(=O)OCC)C(=O)OCC | -8.4
c1ccc(N=C(Nc2ccccc2)N2CCCC2)cc1 | -19.4
Nc1nc(C(F)(F)F)nc(N)c1N | 14.6
O=C(CCCCc1ccccc1)NO | 33.5
CCCC(C)OS(=O)(=O)c1ccc(C)cc1 (stereo not given) | 5.05
CC(C)(N)COCOCC(C)(C)N | 0
CN1CCC(CNc2ccccc2)CC1 | 3.45
NC(=S)n1nc(-c2ccccc2)c(N=Nc2cccc([N+](=O)[O-])c2)c1-c1ccccc1 | 10.8
CCC1(CC)NC(=S)NC1=S | 20
CCOC1C=CCCO1 (stereo not given) | 5.65
COc1cc2c(c3c1/c(=N\N=c1/c4ccccc4n(C)c4c5c(cc(OC)c14)OC(C)(C)C=C5)c1ccccc1n3C)C=CC(C)(C)O2 | 27.4
Cn1nc2c(c1-c1ccncc1)CCc1ccccc1-2 | 24.6
CCOC(=O)/C=C/c1ccc([N+](=O)[O-])cc1 | -0.05
CCCCCCCCCCCCCC(=O)OCC1OC(n2cc(F)c(=O)[nH]c2=O)C(N)C(OC(=O)CCCCCCCCCCCCC)C1O (stereo not given) | 24.1
CCNC(=O)CCC(NS(=O)(=O)c1ccc(NC(=O)c2ccc(Cl)cc2)cc1)C(=O)O (stereo not given) | -1.9
CC1CP(=O)(Cc2ccccc2)C(C)(c2ccccc2)C1=O (stereo not given) | -6.5
